# In PMC12820563, “FoxP3 forms a head-to-head dimer in vivo and stabilizes its multimerization on adjacent microsatellites”:
# In all, about 16,000 sequences were measured (“rpm ratio (pull-down/input)”: median about 0.94, highest 2% from about 1.7 on). What follows is part of a selection rich in the highest values, with near analogues and random picks from the rest.
# Target: T1, MBP-FoxP1dN (Mus musculus, UniProt P58462 326-579)
# T1 sequence: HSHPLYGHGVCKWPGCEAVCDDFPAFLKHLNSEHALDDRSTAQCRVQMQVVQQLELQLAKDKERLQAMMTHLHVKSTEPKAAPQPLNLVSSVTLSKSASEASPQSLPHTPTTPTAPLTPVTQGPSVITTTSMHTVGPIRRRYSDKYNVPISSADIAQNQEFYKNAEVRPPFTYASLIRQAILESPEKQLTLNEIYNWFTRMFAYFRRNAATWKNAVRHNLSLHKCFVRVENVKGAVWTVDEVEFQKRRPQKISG
# Experiment: PD-seq (MBP pull-down with sequencing); 20 mM Tris-HCl pH 7.5, 100 mM NaCl, 1.5 mM MgCl2, 0.4 uM protein, 0.1 uM dsDNA library, 30 min, room temperature, amylose pull-down; high values mean tight binding
# Details: protein: recombinant; tags: His6-MBP; chain copies: 2; dsDNA, one strand shown
# How it was run: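 The N-terminus-lacking fragment of mouse FoxP3 or FoxP1 carried a His6-MBP tag and was expressed in E. coli. At 0.4 µM it was incubated with 0.1 µM Klenow-filled degenerate double-stranded DNA library for 30 min at room temperature in Tris pH 7.5 buffer with NaCl and MgCl2, and complexes were caught on amylose resin, washed three times, released with proteinase K, PCR-barcoded and Illumina-sequenced. Binding is reads-per-million enrichment of pull-down over input with replicates pooled.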
row,Sequence,binding signal
1,GATGATTGTTCTCCCAGCTGATGAATTTATTAAATCGAGTAAACAAATTTTCCTAATCTTTCTGTTCAAGCGCCATCTAC,1.39 RPM ratio (pull-down/input)
2,GATGATTGTTCTCCCAGCTGATGAATTTTATAGGTCGAGTAAACAAATTTTCCTAATCTTTCTGTTCAAGCGCCATCTAC,0.796 RPM ratio (pull-down/input)
3,GATGATTGTTCTCCCAGCTGATGAATTGAACGTCTCGAGTAAACAAATTTTCCTAATCTTTCTGTTCAAGCGCCATCTAC,0.787 RPM ratio (pull-down/input)
4,GATGATTGTTCTCCCAGCTGATGAATTCTTTAGGTCGAGTAAACAAATTTTCCTAATCTTTCTGTTCAAGCGCCATCTAC,0.821 RPM ratio (pull-down/input)
5,GATGATTGTTCTCCCAGCTGATGAATTAAGGCGATCGAGTAAACAAATTTTCCTAATCTTTCTGTTCAAGCGCCATCTAC,0.912 RPM ratio (pull-down/input)
6,GATGATTGTTCTCCCAGCTGATGAATTGCGCCCCTCGAGTAAACAAATTTTCCTAATCTTTCTGTTCAAGCGCCATCTAC,0.966 RPM ratio (pull-down/input)
7,GATGATTGTTCTCCCAGCTGATGAATTACTAAAATCGAGTAAACAAATTTTCCTAATCTTTCTGTTCAAGCGCCATCTAC,1.34 RPM ratio (pull-down/input)
8,GATGATTGTTCTCCCAGCTGATGAATTTGTGTGTTCGAGTAAACAAATTTTCCTAATCTTTCTGTTCAAGCGCCATCTAC,1.59 RPM ratio (pull-down/input)
9,GATGATTGTTCTCCCAGCTGATGAATTGTACACATCGAGTAAACAAATTTTCCTAATCTTTCTGTTCAAGCGCCATCTAC,2.11 RPM ratio (pull-down/input)
10,GATGATTGTTCTCCCAGCTGATGAATTGTTGGTTTCGAGTAAACAAATTTTCCTAATCTTTCTGTTCAAGCGCCATCTAC,1.89 RPM ratio (pull-down/input)
11,GATGATTGTTCTCCCAGCTGATGAATTCTTTCAATCGAGTAAACAAATTTTCCTAATCTTTCTGTTCAAGCGCCATCTAC,0.972 RPM ratio (pull-down/input)
12,GATGATTGTTCTCCCAGCTGATGAATTTATTCTGTCGAGTAAACAAATTTTCCTAATCTTTCTGTTCAAGCGCCATCTAC,1.12 RPM ratio (pull-down/input)
13,GATGATTGTTCTCCCAGCTGATGAATTCTCTGTTTCGAGTAAACAAATTTTCCTAATCTTTCTGTTCAAGCGCCATCTAC,0.91 RPM ratio (pull-down/input)
14,GATGATTGTTCTCCCAGCTGATGAATTGCGATGCTCGAGTAAACAAATTTTCCTAATCTTTCTGTTCAAGCGCCATCTAC,1.2 RPM ratio (pull-down/input)
15,GATGATTGTTCTCCCAGCTGATGAATTTATTTTCTCGAGTAAACAAATTTTCCTAATCTTTCTGTTCAAGCGCCATCTAC,1.77 RPM ratio (pull-down/input)
16,GATGATTGTTCTCCCAGCTGATGAATTTCTTTCGTCGAGTAAACAAATTTTCCTAATCTTTCTGTTCAAGCGCCATCTAC,0.887 RPM ratio (pull-down/input)
17,GATGATTGTTCTCCCAGCTGATGAATTGCCAATTTCGAGTAAACAAATTTTCCTAATCTTTCTGTTCAAGCGCCATCTAC,1.04 RPM ratio (pull-down/input)

row,Sequence,binding signal
1,GATGATTGTTCTCCCAGCTGATGAATTGTACTCATCGAGTAAACAAATTTTCCTAATCTTTCTGTTCAAGCGCCATCTAC,1.04 RPM ratio (pull-down/input)
2,GATGATTGTTCTCCCAGCTGATGAATTATTTGTTTCGAGTAAACAAATTTTCCTAATCTTTCTGTTCAAGCGCCATCTAC,2.21 RPM ratio (pull-down/input)
3,GATGATTGTTCTCCCAGCTGATGAATTTTAGTTTTCGAGTAAACAAATTTTCCTAATCTTTCTGTTCAAGCGCCATCTAC,1.4 RPM ratio (pull-down/input)
4,GATGATTGTTCTCCCAGCTGATGAATTGGTGTTTTCGAGTAAACAAATTTTCCTAATCTTTCTGTTCAAGCGCCATCTAC,2.65 RPM ratio (pull-down/input)
5,GATGATTGTTCTCCCAGCTGATGAATTATGTTCATCGAGTAAACAAATTTTCCTAATCTTTCTGTTCAAGCGCCATCTAC,1.04 RPM ratio (pull-down/input)
6,GATGATTGTTCTCCCAGCTGATGAATTTTCCCTCTCGAGTAAACAAATTTTCCTAATCTTTCTGTTCAAGCGCCATCTAC,0.877 RPM ratio (pull-down/input)
7,GATGATTGTTCTCCCAGCTGATGAATTTCCCACTTCGAGTAAACAAATTTTCCTAATCTTTCTGTTCAAGCGCCATCTAC,0.889 RPM ratio (pull-down/input)
8,GATGATTGTTCTCCCAGCTGATGAATTAGCTTACTCGAGTAAACAAATTTTCCTAATCTTTCTGTTCAAGCGCCATCTAC,0.938 RPM ratio (pull-down/input)
9,GATGATTGTTCTCCCAGCTGATGAATTGTTTTATTCGAGTAAACAAATTTTCCTAATCTTTCTGTTCAAGCGCCATCTAC,1.6 RPM ratio (pull-down/input)
10,GATGATTGTTCTCCCAGCTGATGAATTAATGTTTTCGAGTAAACAAATTTTCCTAATCTTTCTGTTCAAGCGCCATCTAC,2.45 RPM ratio (pull-down/input)
11,GATGATTGTTCTCCCAGCTGATGAATTTCTGTACTCGAGTAAACAAATTTTCCTAATCTTTCTGTTCAAGCGCCATCTAC,0.909 RPM ratio (pull-down/input)
12,GATGATTGTTCTCCCAGCTGATGAATTACACAGATCGAGTAAACAAATTTTCCTAATCTTTCTGTTCAAGCGCCATCTAC,1.18 RPM ratio (pull-down/input)
13,GATGATTGTTCTCCCAGCTGATGAATTATTATTATCGAGTAAACAAATTTTCCTAATCTTTCTGTTCAAGCGCCATCTAC,2.52 RPM ratio (pull-down/input)
14,GATGATTGTTCTCCCAGCTGATGAATTATTCCTGTCGAGTAAACAAATTTTCCTAATCTTTCTGTTCAAGCGCCATCTAC,0.964 RPM ratio (pull-down/input)
15,GATGATTGTTCTCCCAGCTGATGAATTAAATATTTCGAGTAAACAAATTTTCCTAATCTTTCTGTTCAAGCGCCATCTAC,1.14 RPM ratio (pull-down/input)
16,GATGATTGTTCTCCCAGCTGATGAATTGCGCCATTCGAGTAAACAAATTTTCCTAATCTTTCTGTTCAAGCGCCATCTAC,1.14 RPM ratio (pull-down/input)
